Measurements: PubChem BioAssay (NCATS)
Results filed as inconclusive are left out. A number with no mark means an inactive call. Activity calls are given as the source filed them. Calls follow the shape of the dose curve; as a rule, active = well fitted inhibition curve with a large enough effect; inconclusive = small, poorly fitted or top-dose-only effect; inactive = flat fitted curve, though single readings scatter.

Tests used:
[1] = qHTS profiling for inhibitors of Plasmodium falciparum proliferation (AID 504749); also: nearly all actives have a fitted effect of over 60% in size;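 as to activity, negative = inhibition: 0% = DMSO vehicle and full inhibition = artemisinin control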; settings: P. falciparum in erythrocytes, SYBR Green DNA, 72 h
Method in brief: (§1)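 Parasite proliferation within erythrocytes, 72 h exposure. Endpoint: SYBR Green I fluorescence after overnight lysis at room temperature. Controls: 0.29 uM artemisinin, DMSO.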

3D7 = experiment: as above; settings: P. falciparum in erythrocytes, SYBR Green DNA, 72 h; series mostly up to 28.7 µM
Method in brief: as §1

7G8 = experiment: as above; settings: P. falciparum in erythrocytes, SYBR Green DNA, 72 h; series mostly up to 28.7 µM
Method in brief: as §1

[2] = at 28.7 µM (top of the series), parasite line A
[3] = at 28.7 µM (top of the series), parasite line B
Potency is read from the fitted curve at half-maximal effect.

SMILES	activity, negative = inhibition [1, 2]	activity, negative = inhibition [1, 3]	Potency (3D7)	Potency (7G8)	Potency ([1]; parasite line A)	Potency ([1]; parasite line B)	activity, negative = inhibition ([1]; at 12.8 µM (top of the series), parasite line A)	activity, negative = inhibition ([1]; at 12.8 µM (top of the series), parasite line B)
N[C@@H](CSCCCO)C(=O)O	-6.32%	-2.52%	inactive	inactive	–	–	–	–
CNC(=O)Oc1ccc2c(c1)[C@]1(C)CCN(C)[C@@H]1N2C	–	–	3550 nM (active)	2240 nM (active)	1580 nM (active)	2000 nM (active)	–	–
CC(CN1c2ccccc2Sc2ccccc21)N(C)C (stereo not drawn)	8.14%	-0.843%	inactive	8910 nM (active)	–	–	–	–
NC(=O)NC(=O)Cc1ccccc1	2.68%	-4.74%	inactive	inactive	–	–	–	–
Cc1cccc(C)c1NC(=O)CN(CC(=O)O)CC(=O)O	13.4%	2.17%	inactive	inactive	–	–	–	–
CC1(C)CO[C@@H](CC(=O)O)CN1	1.48%	5.08%	inactive	inactive	–	–	–	–
CN1CCCCC1CCN1c2ccccc2Sc2ccc(S(C)=O)cc21 (stereo not drawn)	-4.2%	5.63%	inactive	10000 nM (active)	–	–	–	–
NCCNCCNCCNCCN	12.5%	-2.06%	inactive	inactive	–	–	–	–
CCn1cc(C(=O)O)c(=O)c2cnc(N3CCNCC3)nc21	–	–	inactive	inactive	–	–	7.13%	-22.6%
O=C(O)CN1C(=O)c2cccc3cccc(c23)C1=O	-2.87%	1.81%	inactive	inactive	–	–	–	–
CCCCCCCCCCCCOS(=O)(=O)O	2.98%	-1.46%	inactive	inactive	–	–	–	–
CC(O)COc1ccccc1 (stereo not drawn)	5.76%	0.212%	inactive	inactive	–	–	–	–
